Outcome data for 70 compounds are collected here from PubChem BioAssay AID1159577 (Broad Institute, 2015).

SMILES strings stand for the structures. The whole screen tested about 1,300 compounds, of which about 240 (18%) were called active. Another 8% or so got no clear call; they are omitted. How the calls were made is not given here. Only a sample is shown. Results with a measured potency or affinity are listed apart.

The experiment in a line: toxicity to human hepatoma HepG2 cells – cell-based, cherry-picked samples, cytotoxicity control, dose response (AID 1159577). The settings on record: HepG2 cytotoxicity counterscreen, plate reader; series mostly up to 19.5 µM. For orientation: A counterscreen serves to expose hits that act by an unwanted route or on another target.
As to `COc1ccc(C#Cc2ccc3c(c2)O[C@@H](CN(C)C(=O)Nc2cccc(OC)c2)[C@@H](C)CN([C@H](C)CO)S3(=O)=O)cc1`, the result was inactive. On to `O=C(c1ccccn1)N1CC2(C1)[C@@H](c1ccccc1)[C@H](CO)N2Cc1ccc(Cl)cc1`, for which the compound was classed as inactive. On to `COc1ccc(C#Cc2ccc([C@H]3[C@H]4CN(C(=O)c5ccc(F)cc5)CC(=O)N4[C@H]3CO)cc2)cc1`, for which the result was inactive. On to `C[C@H](CO)N1C[C@H](C)[C@@H](CN(C)C(=O)Nc2ccc(F)cc2)OCc2ccccc2-c2c(n(C)c3ccccc23)C1=O`, for which the call was inactive. `CCC(=O)N1CC2(CCN(C(=O)Nc3ccccc3F)CC2)c2c([nH]c3cc(OC)ccc23)[C@H]1CO`: the outcome was inactive. With `CCC(=O)N1CC2(C1)CN(C(=O)Nc1ccccc1F)[C@H](CO)c1[nH]c3cc(OC)ccc3c12` the entry was “inactive”; with `COc1ccc2c3c([nH]c2c1)[C@@H](CO)N(C(=O)c1cccc(F)c1)CC31CCN(C(=O)c2ccccc2)CC1`, “inactive”. Regarding `COc1ccc2c3c([nH]c2c1)[C@@H](CO)N(C(=O)Cc1ccccc1)CC31CCN(C(=O)Cc2ccccc2)CC1`, the result was inactive. As for `COc1cccc(-c2ccc3c(c2)[C@@H]2[C@@H](CCN2C(=O)C2CCCC2)[C@H](CO)N3)c1`, the outcome was inactive. In the case of `CN(C)c1ccc2c(c1)[C@@H]1C[C@@H](CC(=O)N3CCc4ccccc4C3)O[C@@H](CO)[C@@H]1O2`, the call was inactive. As to `O=C(c1ccc(F)cc1)N1CC(=O)N2[C@H](CO)[C@H](c3ccc(C#Cc4ccc(F)cc4)cc3)[C@H]2C1`, the result was inactive. For `CCC(=O)N1CCC2(CC1)CN(Cc1cc(F)ccc1F)[C@@H](CO)c1[nH]c3cc(OC)ccc3c12` the value was “inactive”; for `COc1ccccc1C#Cc1ccc([C@H]2[C@@H](C#N)N(C(=O)C3CCCCC3)[C@H]2CO)cc1`, “inactive”. With `COc1cccc(C#Cc2ccc([C@H]3[C@@H](C#N)N(C(=O)C4CCCC4)[C@@H]3CO)cc2)c1` the entry was “inactive”; with `COc1cccc(C#Cc2ccc([C@@H]3[C@@H](C#N)N(C(=O)C4CCCCC4)[C@H]3CO)cc2)c1`, “inactive”; with `COc1ccccc1C#Cc1ccc([C@@H]2[C@H](C#N)N(C(=O)C3CCCC3)[C@H]2CO)cc1`, “inactive”.

As for `COCC(=O)N1CC2(C1)CN(Cc1ccccc1F)[C@@H](CO)c1[nH]c3cc(OC)ccc3c12`, the compound was classed as inactive.

Take `C[C@H](CO)N1C[C@H](C)[C@@H](CN(C)C(=O)C2CCCCC2)Oc2ncc(/C=C/c3ccccc3)cc2C1=O`: the call was inactive.

Regarding `O=C(C[C@H]1C=C[C@H](NC(=O)Cc2ccccn2)[C@H](CO)O1)NCCc1ccccc1`, the outcome was inactive.

As to `C[C@H]1CN([C@@H](C)CO)S(=O)(=O)c2ccc(C#Cc3ccccc3)cc2O[C@@H]1CN(C)C(=O)C1CC1`, the call was inactive.

Turning to `O=C(C[C@H]1C=C[C@@H](NC(=O)Nc2ccccc2F)[C@H](CO)O1)NCc1ccc(-c2ccccc2)cc1`, the call was inactive. In the case of `O=C(c1ccccc1F)N1CC[C@H]2[C@H](CO)Nc3ccc(C#Cc4ccc(F)cc4)cc3[C@H]21`, the result was inactive. On to `COc1ccccc1C#Cc1ccc2c(c1)[C@H]1NCC[C@H]1[C@@H](CO)N2`, for which the compound was called inactive. As to `O=C(c1cccc(F)c1)N1CC[C@H]2[C@H](CO)Nc3ccc(C#Cc4cccc(F)c4)cc3[C@H]21`, the call was inactive. As to `OC[C@@H]1Nc2ccc(C#Cc3cccc(F)c3)cc2[C@@H]2NCC[C@H]12`, the compound was called inactive.

In the case of `COc1ccc(CN2C[C@@H](C)[C@H](OC)CN(C)C(=O)c3ccc(NC(=O)c4nc5ccccc5s4)cc3OC[C@H]2C)cc1`, the call was inactive. On to `CCCN(C)C[C@@H]1Oc2cc(C#Cc3ccccc3)ccc2S(=O)(=O)N([C@@H](C)CO)C[C@@H]1C`, for which the compound was called inactive. For the compound `COc1cccc(NC(=O)N2[C@@H](CO)[C@H](c3ccccc3)[C@@H]2CNCC(C)C)c1`, the compound was called inactive. In the case of `O=C(c1cccc(F)c1)N1CC(=O)N2[C@H](CO)[C@H](c3ccc(-c4cccnc4)cc3)[C@H]2C1`, the compound was called inactive. `CO[C@H]1CN(C)C(=O)c2cc(NC(=O)c3cc(C)on3)ccc2OC[C@H](C)N(C(=O)C2CC2)C[C@H]1C`: the compound was classed as inactive. For `COc1ccc2c3c(n(C)c2c1)[C@@H](CO)N(C(=O)C1CC1)CC31CN(C(=O)Nc2cccc(F)c2)C1`, the call was inactive. `C[C@H](CO)N1C[C@H](C)[C@@H](CN(C)C(=O)c2ccccc2F)Oc2ncc(C#Cc3cccc(F)c3)cc2C1=O`: the result was inactive. On to `COCC#Cc1ccc([C@H]2[C@H](CO)N3C(=O)CN(C(=O)CN4CCOCC4)C[C@@H]23)cc1`, for which the compound was classed as inactive. As to `COc1ccc(C#Cc2ccc3c(c2)[C@@H]2[C@@H](CCN2C(=O)C2CCCC2)[C@H](CO)N3)cc1`, the call was inactive. Consider `CC(C)(C)[S@@](=O)N1Cc2cc(C(=O)NCCN3CCCCC3)nc(-c3cccc(-c4ccc(C#N)cc4)c3)c2[C@H]1CCO`, for which the compound was classed as inactive. For `CN1CCN(C(=O)C[C@H]2C[C@@H]3c4cc(NC(=O)Nc5ccc(C(F)(F)F)cc5)ccc4O[C@@H]3[C@@H](CO)O2)CC1` the value was “inactive”; for `COCC(=O)N1CC2(C1)CN(C(=O)CN1CCOCC1)[C@@H](CO)c1c2c2ccc(OC)cc2n1C`, “inactive”; for `CCCN(C)C[C@H]1Oc2cc(C#Cc3cccnc3)ccc2S(=O)(=O)N([C@H](C)CO)C[C@H]1C`, “inactive”.

Turning to `CO[C@H]1CN(C)C(=O)c2ccc(NC(=O)CC(F)(F)F)cc2OC[C@@H](C)N(CC2CC2)C[C@H]1C`, the compound was classed as inactive.

Turning to `CCCC#Cc1ccc2c(c1)O[C@H](CN(C)C(=O)Nc1ccc(OC)cc1)[C@H](C)CN([C@H](C)CO)S2(=O)=O`, the result was inactive. Turning to `N#Cc1ccc(-c2ccc3c(c2)[C@@H]2[C@@H](CCN2C(=O)C2CCC2)[C@@H](CO)N3)cc1`, the compound was called inactive. Consider `COc1ccc(CN2CC3(C2)CN(Cc2ccc4c(c2)OCO4)[C@H](CO)c2[nH]c4cc(OC)ccc4c23)cc1`, for which the compound was classed as inactive.

For the compound `COc1ccc2c3c([nH]c2c1)[C@@H](CO)N(C(=O)CN(C)C)CC31CCN(CC2CCCCC2)CC1`, the compound was called inactive. With `COc1ccc2c3c([nH]c2c1)[C@@H](CO)N(C(C)=O)CC31CN(C(=O)CN2CCOCC2)C1`, the compound was classed as inactive. In the case of `COc1ccc(CN2CC3(CN(C(C)=O)C3)c3c([nH]c4cc(OC)ccc34)[C@@H]2CO)cc1`, the compound was called inactive. Turning to `CO[C@H]1CN(C)C(=O)c2cc(NC(=O)c3ccccc3F)ccc2OC[C@H](C)N(C)C[C@H]1C`, the call was inactive. On to `COc1ccccc1CNC(=O)C[C@H]1C[C@@H]2c3cc(NC(=O)Nc4ccc(C(F)(F)F)cc4)ccc3O[C@@H]2[C@H](CO)O1`, for which the compound was called inactive. For the compound `C[C@H]1CN([C@@H](C)CO)C(=O)Cc2cc(NC(=O)CCC(F)(F)F)ccc2O[C@H]1CN(C)S(C)(=O)=O`, the compound was called inactive.

In the case of `COc1ccccc1C#Cc1ccc2c(c1)[C@H]1[C@H](CCN1C(=O)CN1CCOCC1)[C@@H](CO)N2`, the call was inactive. In the case of `CO[C@@H]1CN(C)C(=O)c2ccc(NC(=O)Nc3ccccc3F)cc2OC[C@@H](C)N(CC2CC2)C[C@H]1C`, the call was inactive.

As to `C[C@H](CO)N1C[C@H](C)[C@H](CN(C)C(=O)Cc2ccncc2)Oc2cc(C#CC3CCCC3)ccc2S1(=O)=O`, the compound was classed as inactive. Regarding `COc1ccc(CN2C[C@@H](C)[C@@H](OC)CN(C)C(=O)c3cc(NC(=O)c4nc5ccccc5s4)ccc3OC[C@H]2C)cc1`, the compound was called inactive. Regarding `CCCN(C)C[C@@H]1Oc2cc(C#Cc3ccncc3)ccc2S(=O)(=O)N([C@H](C)CO)C[C@@H]1C`, the outcome was inactive.

`COc1ccc(NC(=O)N(C)C[C@@H]2Oc3cc(-c4ccc(C)cc4)ccc3S(=O)(=O)N([C@H](C)CO)C[C@H]2C)cc1`: the compound was classed as inactive. Regarding `CCS(=O)(=O)N1CCCCN2[C@H](CO)[C@H](c3ccc(C#Cc4ccccc4OC)cc3)[C@@H]2C1`, the compound was called inactive. With `CCC(=O)Nc1ccc2c(c1)OC[C@@H](C)N(Cc1cccc(F)c1)C[C@@H](C)[C@H](OC)CN(C)C2=O` the entry was “inactive”; with `CCCNC(=O)Nc1ccc2c(c1)OC[C@@H](C)N(Cc1ccccc1)C[C@@H](C)[C@H](OC)CN(C)C2=O`, “inactive”. As to `COCC(=O)N1[C@H](C#N)[C@@H](c2ccccc2C2=CCCC2)[C@@H]1CO`, the outcome was inactive.

`COc1ccc2c3c(n(C)c2c1)[C@H](CO)N(C(=O)Nc1ccc(F)cc1)CC31CN(C(=O)c2ccc3c(c2)OCO3)C1`: the outcome was inactive. Take `C[C@H]1CN([C@@H](C)CO)C(=O)c2ccccc2-c2ccccc2CO[C@H]1CN(C)Cc1cccc(C(F)(F)F)c1`: the compound was classed as inactive. Take `C[C@@H]1CN([C@H](C)CO)C(=O)c2ccccc2-c2ccccc2CO[C@@H]1CN(C)Cc1ccc(C(F)(F)F)cc1`: the outcome was inactive. With `C[C@@H]1CN([C@H](C)CO)C(=O)c2ccccc2-c2ccccc2CO[C@H]1CN(C)C(=O)Nc1cccc(C(F)(F)F)c1`, the call was inactive. Consider `C[C@@H]1CN([C@@H](C)CO)C(=O)c2ccccc2-c2ccccc2CO[C@H]1CN(C)C(=O)Nc1cccc(C(F)(F)F)c1`, for which the call was inactive. Consider `C[C@H]1CN([C@@H](C)CO)C(=O)c2ccccc2-c2ccccc2CO[C@H]1CN(C)Cc1ccc(-c2ccccc2)cc1`, for which the outcome was inactive. For `C[C@H]1CN([C@@H](C)CO)C(=O)c2ccccc2-c2ccccc2CO[C@H]1CN(C)Cc1ccc(Oc2ccccc2)cc1` the value was “inactive”; for `C[C@H](CO)N1C[C@H](C)[C@H](CN(C)C(=O)Nc2ccc(N3CCCCC3)cc2)OCc2cnnn2CCCC1=O`, “inactive”. Turning to `CCCC(=O)N1CC2(C1)CN(Cc1ccccc1F)[C@H](CO)c1c2c2ccc(OC)cc2n1C`, the outcome was inactive. With `COc1ccc2c3c([nH]c2c1)[C@@H](CO)N(Cc1cccc(Cl)c1)CC31CCN(C(C)=O)CC1` the entry was “inactive”; with `CN(C)c1ccc2c(c1)[C@@H]1C[C@H](CC(=O)N3CCc4ccccc4C3)O[C@@H](CO)[C@@H]1O2`, “inactive”; with `CO[C@@H]1CN(C)C(=O)c2ccc(NC(=O)NC3CCCCC3)cc2OC[C@@H](C)N(CCc2ccccc2)C[C@H]1C`, “inactive”.
